# Compound activity deposited in PubChem by Johns Hopkins Ion Channel Center.
# KCNQ2 pot: enhances the rat KCNQ2 potassium channel. O88943. CHO-K1 KCNQ2, FluxOR thallium flux fluorescence; active compounds read high. B-score at 10 µM. 310,000 tested, 0.54% active. AID 2239;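 active = fluorescence ratio B-score at least 3 SD of library B-scores, with initial fluorescence B-score within 3 of them, cut at about 5.3 in these data; same plate scores as AID 2156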;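 also: B-score of peak minus minimum over baseline fluorescence ratio after K+ and Tl+ stimulus; positive B-score means potentiation of KCNQ2 with more thallium influx and brighter signal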
# Target sequence (O88943 whole entry, looked up): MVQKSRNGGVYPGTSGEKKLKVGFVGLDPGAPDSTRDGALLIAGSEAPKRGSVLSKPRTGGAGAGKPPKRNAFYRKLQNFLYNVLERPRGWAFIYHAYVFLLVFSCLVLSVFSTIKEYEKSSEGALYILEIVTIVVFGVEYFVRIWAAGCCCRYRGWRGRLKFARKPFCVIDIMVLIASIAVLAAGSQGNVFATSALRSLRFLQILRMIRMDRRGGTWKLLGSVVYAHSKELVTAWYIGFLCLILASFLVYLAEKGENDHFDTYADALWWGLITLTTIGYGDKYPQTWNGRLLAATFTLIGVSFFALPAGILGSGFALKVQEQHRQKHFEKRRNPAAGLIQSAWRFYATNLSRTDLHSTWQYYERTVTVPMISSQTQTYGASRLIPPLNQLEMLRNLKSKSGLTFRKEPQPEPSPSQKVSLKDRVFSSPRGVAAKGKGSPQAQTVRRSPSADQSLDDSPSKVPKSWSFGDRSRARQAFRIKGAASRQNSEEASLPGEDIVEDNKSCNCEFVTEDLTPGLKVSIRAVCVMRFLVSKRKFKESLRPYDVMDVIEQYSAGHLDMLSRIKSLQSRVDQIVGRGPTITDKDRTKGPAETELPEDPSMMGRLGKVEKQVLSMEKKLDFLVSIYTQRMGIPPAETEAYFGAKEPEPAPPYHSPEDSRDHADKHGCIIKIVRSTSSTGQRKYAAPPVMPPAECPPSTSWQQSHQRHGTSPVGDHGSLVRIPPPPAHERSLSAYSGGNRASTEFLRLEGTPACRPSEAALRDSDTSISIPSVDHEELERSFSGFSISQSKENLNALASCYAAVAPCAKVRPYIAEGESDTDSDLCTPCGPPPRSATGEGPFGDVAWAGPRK
# KCNQ2 inh: KCNQ2 (rat) channel inhibition. CHO-K1 KCNQ2, FluxOR thallium flux, 20 min; active compounds read low. AID 2156. O88943. B-score at 10 µM. 310,000 tested, 1.1% active;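 active = fluorescence ratio B-score at most minus 3 library SDs, with starting brightness B-score within 2 library SDs, cut at about -5.5 in these data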
# Hits are given with their value; 0 = inactive; - = no result given. The list is not random: actives were taken first. Their share in the collection is about 1.6%.
SMILES,KCNQ2 pot,KCNQ2 inh
O=C1c2cccc(OCc3ccc(F)cc3)c2CCN1Cc1ccccc1,0,-6.5
Fc1ccc(CNC2CCN(Cc3ccccc3)CC2)cc1,-,0
Cc1oc2ccc(OCc3ccc(F)cc3Cl)cc2c1C(=O)O,7,0
Cc1cc([N+](=O)[O-])nn1CCCC(=O)N1CCN(c2ccccc2)CC1,0,0
N=c1c2c(-c3ccccc3)c(-c3ccccc3)oc2ncn1CCN1CCOCC1,-,0
CC1CCCC(C)N1C(=O)CSc1nc2ncnc(N)c2[nH]1 (centres undefined),-,0
COc1ccc(C(=O)O)cc1S(=O)(=O)N1CCN(c2ccccn2)CC1,-,0
O=C(Nc1ccccc1)Nc1nc(-c2ccc(F)cc2)cs1,-,0
Cc1ccc(NCc2nnc(SCC(=O)c3ccccc3)n2Cc2ccco2)c(C)c1,0,-7.77
Cc1ccc(NC(=O)c2cccc(C(=O)Nc3ccc(C)c(C)c3)n2)cc1C,0,-6.4
COc1ccc(Cl)cc1NC(=O)c1[nH]c(C)c(C(C)=O)c1C,0,0
O=C(c1nc2ccc(Cl)cn2c1CN1CCC(O)CC1)N1CCc2ccccc2C1,0,0
CC1CCCN(c2ccc(C(=O)NCc3ccc4c(c3)OCO4)cc2[N+](=O)[O-])C1 (centres undefined),8.3,0
COc1ccc(CC(=O)Nc2cccc3ncccc23)cc1OC,0,0
CCCN(CCC)S(=O)(=O)c1cc2c3c(c1)CCN3C(=O)CC2,-,0
COc1ccccc1C1CC(c2cccs2)=NN1C(=O)CCC(=O)O (centres undefined),0,0
O=C(CSCc1ccc(Cl)cc1)Nc1ccc2c(c1)OCO2,-,0
COc1ccc(CCNC(=O)CS(=O)(=O)c2cn(CC(=O)N3CCCC3)c3ccccc23)cc1OC,0,0
O=[N+]([O-])c1nn(-c2ccc3c(c2)OCCO3)n(O)c1=NC1CCCCC1,0,0
CCOC(=O)/C(C#N)=C/c1cc2ccccc2nc1N1CCCCC1,0,-6.46
Cc1ccc(NC(=S)N(Cc2ccco2)C(C)c2cccs2)c(Cl)c1 (centres undefined),0,-6.2
CC(C)CC(=O)NC(=S)Nc1cc(C(F)(F)F)ccc1N1CCOCC1,-,0
CCC(=O)OCC(=O)Nc1ccc(OC)cc1[N+](=O)[O-],-,0
CC(C)c1ccc(-c2c(C#N)c(N)nc3c2CCCCC3)cc1,0,0
COc1ccc(OCCC(=O)OCC(=O)Nc2ccc(S(=O)(=O)N3CCOCC3)cc2)cc1,0,0
SMILES,KCNQ2 pot,KCNQ2 inh
CCN(CC)C(=S)NC(=O)c1ccc(OC)c(Br)c1,0,0
Cc1ccc(C)c(N(CC(=O)Nc2ccccc2C(=O)NCc2ccco2)S(=O)(=O)c2ccccc2)c1,-,0
COc1ccc(-n2nc(C(=O)NCC(=O)NC(C)C)c3ccccc3c2=O)cc1Cl,0,0
Cc1cc(C)n2c(=O)c3ccc(Cl)cc3nc2c1C#N,-,0
O=C(Cn1ccc([N+](=O)[O-])n1)NCC1CCCO1 (centres undefined),-,0
COC(=O)C(CC(=O)c1ccc(Cl)cc1)c1ccc(C)cc1 (centres undefined),0,-6.5
COc1cc(C(=O)Nc2nc(-c3cccs3)cs2)cc(OC)c1OC,0,-7.1
CC(C)CC(=O)NC(=S)Nc1nc(-c2ccccc2)cs1,0,0
Cc1cccc(NC(=O)NNC(=O)COc2ccc3ccccc3c2)c1,-,0
CCc1nc2sc3c(c2c(=S)[nH]1)CC(C)(C)OC3,0,0
Cc1cc(SCC(=O)c2cccs2)n2nc(C)c(-c3ccccc3)c2n1,5.99,0
Cc1onc(-c2c(Cl)cccc2Cl)c1CO/N=C(\C#N)c1c(Cl)cccc1Cl,0,-5.55
Cc1cc(C)n(C(C[N+](=O)[O-])c2ccc(Cl)cc2)n1 (centres undefined),0,-10.1
O=C(Nc1ccc(OCc2ccccc2)cc1)c1ccccc1,-,0
CCc1nonc1NC(=O)c1oc2ccc(Br)cc2c1C,-,0
NS(=O)(=O)c1ccc(CNC(=O)NC23CC4CC(CC(C4)C2)C3)cc1,0,0
Cc1ccccc1NC(=O)OCc1cn(-c2ccc(Cl)cc2)nn1,-,0
C=CCn1c(SCC(N)=O)nnc1-c1cccc(Br)c1,0,0
N#CC1=C(N)NC(SCC(=O)c2ccc(Br)cc2)=C(C#N)C12CCCCC2,0,-6.6
Cc1ccc(/C=C/c2nc3sc(C(=O)O)c(C)c3c(=O)[nH]2)cc1[N+](=O)[O-],-,0
CN(Cc1ccccc1)C(=O)CCC1CCN(C(=O)CC2=CCCCC2)CC1,-,0
C=CCNCCOc1c(C)cc(C)cc1Cl,0,0
COc1ccc(S(=O)(=O)Nc2ccccc2OC)cc1C,0,0
Cc1cc(C(=O)Nc2ccc(C(=O)O)cc2)c(C)o1,0,0
N#CC(c1ccccc1)(c1ncc(C(F)(F)F)cc1Cl)N1CCOCC1 (centres undefined),0,-7
SMILES,KCNQ2 pot,KCNQ2 inh
COc1ccccc1N(Cc1ccccc1)S(=O)(=O)c1cccc(C(=O)Nc2ccc(C)cn2)c1,0,-7.14
CCOC(=O)c1c(NC(=O)c2ccco2)sc2c1CCCC2,0,0
Nc1c(-c2ccccc2)c(CSc2nc3ccccc3[nH]2)nn1-c1cccc(Cl)c1,0,-5.6
Cc1cc(C)n(-c2nnc(N3CCN(c4ccc(F)cc4)CC3)nn2)n1,-,0
O=C(OCCNC(=O)c1ccc2ccccc2n1)c1ccc(F)cc1,0,-7.27
Cc1[nH]n(-c2ccccc2)c(=O)c1N=Nc1ccccc1O,0,0
CCc1cc2c(N=Nc3c(O)[nH]c4ccccc34)ncnc2s1,0,0
Cc1cnc(C(=O)N2CCCC(C(=O)c3cccc(OC(C)C)c3)C2)cn1 (centres undefined),-,0
O=C(COC(=O)c1ccccc1-c1nc2ccccc2s1)NC1CCS(=O)(=O)C1 (centres undefined),-,0
O=c1sc2ccccc2n1COc1ccc(Cl)cc1,0,0
CCOC(=O)c1c(-c2ccccc2)oc2ccc(OCC(O)CNCCN(C)C)cc12 (centres undefined),0,-6.7
Cc1nc(N2CCN(Cc3ccc4c(c3)OCO4)CC2)c2cc(-c3ccccc3)sc2n1,0,-6.4
COc1ccccc1CNC(=O)c1cc(-c2ccccc2)nn1CC1CC(c2cccnc2)=NO1 (centres undefined),0,-6.1
CSc1ncc(S(=O)(=O)c2ccccc2)c(=O)[nH]1,-,0
Cc1[nH]n(-c2ccccc2)c(=O)c1C(C[N+](=O)[O-])c1ccccc1Cl (centres undefined),-,0
O=C(N=c1ccn(-c2nc3ccccc3nc2NS(=O)(=O)c2ccc(Cl)cc2)cc1)c1cccs1,-,0
Cc1cccc(C(=O)N2CCCC(N3CCN(c4cccc(Cl)c4)CC3)C2)n1 (centres undefined),0,0
Cc1ccc(C(C[N+](=O)[O-])n2nc(C)cc2C)cc1 (centres undefined),0,-7.4
C/C(=N/NC(=O)c1nnn(-c2nonc2N)c1-c1ccccc1)c1ccc2c(c1)OCO2,0,0
Cc1ccc(NC(=O)CSc2nnc(CSc3nc(C)cc(C)n3)n2Cc2ccco2)c(C)c1,0,-6.65
CCCCC(=O)Nc1cnc(NC(=O)c2ccco2)cc1C,-,0
Cc1ccc(S(=O)(=O)NC2c3cccc4cccc(c34)C2Sc2ncccn2)cc1 (centres undefined),0,-7
CCN(CC)CCCNC(=O)c1ccc(N2CCCCC2)c(NS(=O)(=O)c2ccc(C)cc2)c1,-,0
Cc1ccc2cc(C#N)c(N3CCCN(C(=S)NCCCN(C)C)CC3)nc2c1,-,0
OCCN1CCN(C(=S)c2ccc(Cl)c(Cl)c2)CC1,-,0
SMILES,KCNQ2 pot,KCNQ2 inh
CCC1CCCCN1C(=O)Cn1c(=O)oc2ccccc21 (centres undefined),-,0
CN(c1ccccc1C(=O)Nc1cccc([N+](=O)[O-])c1)S(=O)(=O)c1ccccc1,-,0
Cc1c(Cc2ccccc2)c(=O)oc2c(CN(C)C)c(O)c(Cl)cc12,0,0
COc1ccccc1N1CCN(C(=O)c2oc3ccc(F)cc3c2C)CC1,0,-6.5
CC(=O)Nc1ccc(S(=O)(=O)N(Cc2ccccc2)c2ccccn2)cc1,-,0
COc1ccc(NC(=O)CCCN2C(=O)C(c3ccccc3)Oc3cccnc32)cc1OC (centres undefined),0,0
